Structures are written as SMILES. Out of some 320,000 compounds screened, about 8,000 (2.5%) were called active. For the sample, actives were picked, then their nearest neighbours and some compounds at random. Unmarked numbers belong to inactive results. Rule as the data show it: active = activation above about 47%; inactive = the rest.

The target of this experiment is Aryl hydrocarbon receptor (Homo sapiens) (UniProt P35869). The experiment in a line: AHR activators, primary screen, cell-based, luminescence, luciferase reporter, human (AID 2796).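 Also: 0% = vehicle wells and 100% = reference agonist.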 The conditions noted are these: AHR-responsive luciferase reporter cells, at 5 µM, active compounds read high. (In a reporter assay the amount or activity of a reporter protein is the signal.)
Chain of Aryl hydrocarbon receptor (Homo sapiens) (P35869 whole entry, looked up): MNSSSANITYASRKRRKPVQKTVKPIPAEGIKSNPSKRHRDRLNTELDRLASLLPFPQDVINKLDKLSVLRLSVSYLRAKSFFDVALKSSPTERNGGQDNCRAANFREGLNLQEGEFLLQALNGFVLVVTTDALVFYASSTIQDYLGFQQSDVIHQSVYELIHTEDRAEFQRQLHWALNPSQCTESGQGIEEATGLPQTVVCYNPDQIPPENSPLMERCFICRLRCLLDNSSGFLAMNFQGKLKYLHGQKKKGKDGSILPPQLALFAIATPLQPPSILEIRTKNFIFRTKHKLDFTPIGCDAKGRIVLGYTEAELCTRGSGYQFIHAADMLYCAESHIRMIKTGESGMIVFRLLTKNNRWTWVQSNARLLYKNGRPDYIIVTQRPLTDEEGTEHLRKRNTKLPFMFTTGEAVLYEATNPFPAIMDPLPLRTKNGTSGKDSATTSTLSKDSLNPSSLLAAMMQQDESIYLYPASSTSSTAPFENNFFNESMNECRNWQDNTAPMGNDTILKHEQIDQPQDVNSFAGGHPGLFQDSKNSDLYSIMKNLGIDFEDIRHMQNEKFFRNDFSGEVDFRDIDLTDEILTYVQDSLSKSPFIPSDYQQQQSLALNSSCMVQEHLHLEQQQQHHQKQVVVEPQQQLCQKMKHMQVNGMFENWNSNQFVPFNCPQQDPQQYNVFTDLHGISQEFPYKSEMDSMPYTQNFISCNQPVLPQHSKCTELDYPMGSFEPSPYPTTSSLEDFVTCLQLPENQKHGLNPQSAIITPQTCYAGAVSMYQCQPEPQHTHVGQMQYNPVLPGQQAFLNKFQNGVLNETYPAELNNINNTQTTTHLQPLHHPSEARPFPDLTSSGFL
Regarding `Cn1ccc(=Nc2ccc(NC(=O)c3ccc(N=c4ccn(C)c5ccc([N+](=O)[O-])cc45)cc3)cc2)cc1`, the activation was 2.76%.

`O=C(Cn1nc(CNc2ccc(Cl)cc2)[n+]2c1CCCCC2)c1ccc(Cl)cc1`: the activation is 28.6%.

As for `CCC(CO)Oc1cc(NC(=O)c2cccc3ccccc23)c2ncn(C(C)C)c2c1` (configuration not stated), the activation was 5.86%.

Take `CCCCOc1ccc(Cl)cc1CSc1nncn1N`: the activation was 1.19%.

For `CC(C)[C@H](NC(=O)N1c2ccccc2NC(=O)[C@@H]1C(C)C)C(=O)N[C@H](C(=O)O)c1ccccc1`, the activation is 0.48%.

On to `CCc1cc2c(=O)c(-c3ccc(F)cc3)c(C(F)(F)F)oc2cc1OCC(=O)O`, for which the activation is 8.09%.

Turning to `Cc1c2cnn(-c3ccccc3)c(=O)c2c(C)n1CCCC(=O)N1CCN(C)CC1`, the activation was -2.09%.

On to `Cc1ccc(C(=O)NCC(=O)OCc2nnc(-c3ccccc3)o2)cc1`, for which the activation was 1.68%.

Regarding `CCOC(=O)C1CCN(C(=O)COc2cccc3ccccc23)CC1`, the activation is 6.85%.

Turning to `C[C@H](CO)N1C[C@H](C)[C@@H](CN(C)S(=O)(=O)c2ccc(F)cc2)Oc2c(NC(=O)Nc3ccccc3)cccc2C1=O`, the activation is 0.64%.

Consider `COc1ccc(-c2ccc3nnc(SCC(=O)Nc4ccc(NC(C)=O)cc4)n3n2)cc1`, for which the activation was 3.13%.

`CC(=O)NS(=O)(=O)c1ccc(NC(=O)/C=C/c2ccccc2Cl)cc1`: the activation is 7.35%.

Consider `CC(Sc1nc(-c2ccccc2)cc(C(F)(F)F)n1)C(=O)Nc1ccc2c(c1)OCO2` (configuration not stated), for which the activation was 5.04%.

Regarding `N#Cc1ccccc1NC(=O)c1cccc(COc2ccc(Cl)cc2Cl)c1`, the activation was -4.79%.

For the molecule `CC(C)CNC(=S)NNC(=O)c1nn(C)cc1Cl`, the activation was -3.07%.

Regarding `COc1ccccc1Cn1c(C)nnc1-c1cnn(C)c1N`, the activation was 4.53%.

In the case of `COC(=O)C(C)C1Sc2ccccc2NC1=O` (configuration not stated), the activation was -0.86%.

With `Brc1ccc(C2=CC(c3ccco3)n3ncnc3N2)cc1` (configuration not stated), the activation is 95.6% (active).

For `COCCN(C(=O)c1ccccc1F)c1c(N)n(Cc2ccccc2)c(=O)[nH]c1=O`, the activation was 0.27%.

For `CCCc1c(C(=O)Nc2ccc(F)cc2)cnn1-c1ccccc1`, the activation is 69.9% (active).

Regarding `CC1CCc2c(sc3nc4n(c(=O)c23)CCS4)C1` (configuration not stated), the activation was -1.18%.

With `Cc1cccc2cc(CN(Cc3nnnn3Cc3ccccc3)C3CCCC3)c(=O)[nH]c12`, the activation was 12.9%.

For the molecule `CCOC(=O)N1CCN(C(=O)COCc2cc(-c3ccc4c(c3)OCO4)on2)CC1`, the activation is 0.94%.

As for `CC(=O)c1ccc(S(=O)(=O)N2CCN(c3nc4c(C)c(C)ccc4cc3C#N)CC2)cc1`, the activation was -2.8%.

`COc1ccc(CCNC(=O)CN2C(=O)CCSc3ccccc32)c(OC)c1`: the activation is -0.88%.

For `COc1ccc(Cl)cc1NC(=O)CN(C)C(=O)CCCc1c[nH]c2ccccc12`, the activation was 51.8% (active).

For `COc1ccc(CCNC(=O)c2ccccc2OCc2ccccc2)cc1`, the activation is -0.83%.

Consider `CCCOc1ccc(Cc2c(Cl)nc(SC)nc2NC)cc1`, for which the activation is 2.63%.

For the molecule `CCCCn1nc(C(=O)Nc2cccc(C(=O)NC3CC3)c2)c2ccccc2c1=O`, the activation was -0.03%.

With `Nc1ccn(C2CC(O)C(CO)O2)c(=O)n1` (configuration not stated), the activation is -4.38%.

For the molecule `Cc1ccc(S(=O)(=O)NC(C)C(=O)NCc2ccc(Cl)cc2)cc1` (configuration not stated), the activation is 0.98%.

Turning to `O=C(Nc1ccc(F)cc1)c1cc2c(s1)CCCC2`, the activation is 55.3% (active).

On to `Cc1ccc(NC(=O)c2cc(-c3ccccc3O)n[nH]2)cc1C`, for which the activation is -2.85%.

Regarding `O=C(CN(C(=O)CNC(=O)c1cccs1)c1cccc(F)c1)NC1CCCCC1`, the activation was 1.69%.

Regarding `CC(=O)Nn1cc2c(=O)n(C)c(=O)n(C)c2c1`, the activation is 1.7%.

As for `CC(=O)c1ccccc1OCc1ccc(C(=O)c2ccccc2)cc1`, the activation was 0.89%.

For the molecule `Cc1c(NC(=O)c2coc(=O)c(Br)c2)c(=O)n(-c2ccccc2)n1C`, the activation is 0.64%.

Take `Cn1c(=O)c(Sc2ccc(Cl)cc2)c(O)c2ccccc21`: the activation is 6.8%.

Consider `Cc1ccc(-c2nc(C#N)c(NCCCn3ccnc3)o2)cc1`, for which the activation was 124% (active).

On to `NS(=O)(=O)c1ccc2nc(NC(=O)CS(=O)(=O)c3ccc(F)cc3)sc2c1`, for which the activation was 8.79%.

Consider `COc1ccc(Oc2cn[nH]c2-c2ccc(OC)cc2O)cc1`, for which the activation is 6.87%.

Consider `COc1cc(/C=N/NC(=O)c2cccnc2)ccc1OC(=O)c1cccc(Br)c1`, for which the activation was 18.7%.

On to `CC(=O)NCCC(=O)Nc1nc(-c2ccc3c(c2)OCCO3)cs1`, for which the activation is 40.4%.

For the molecule `Clc1ccc(-c2cc(C3CCNCC3)[nH]n2)c(Cl)c1`, the activation was -7.18%.

As to `Cc1ccc(NC(=O)C2CCC(C(C)(C)C)CC2)cc1S(=O)(=O)N1CCOCC1` (configuration not stated), the activation is 1.24%.

Regarding `CCOC(=O)c1c(C)n(C)c2ccc(OC)c(NS(=O)(=O)CC)c12`, the activation is 55.7% (active).

Turning to `COc1ccc2nc(Nc3nc(-c4ccncc4)cs3)sc2c1`, the activation was 107% (active).

As to `Cc1cc(=O)n2[nH]c(-c3cccc(Cl)c3)cc2n1`, the activation is 50.5% (active).

Consider `CCC(=O)Nc1nc(C)c(C(=O)Nc2cccc(Cl)c2)s1`, for which the activation is 7.61%.

As for `COC(=O)c1ccc([C@@H](O)[C@H](C)C(=O)CC(=O)OC(C)(C)C)cc1`, the activation was 1.52%.

As to `Oc1cccc2ccc(/C=C/c3ccc(Br)s3)nc12`, the activation was 52.2% (active).

`CC(=O)Oc1ccc2c(=O)oc(-c3ccc([N+](=O)[O-])cc3)nc2c1`: the activation is 14.1%.

As for `COc1ccc(Br)cc1C(=O)NC(=S)Nc1cc(-c2nc3ccccc3[nH]2)ccc1C`, the activation was 36.6%.

Take `CCOC(=O)CSc1nc2ccc(C)cc2[nH]1`: the activation is 1.6%.

Turning to `CCN(CC)c1ccc2cc(C(N)=O)/c(=N\NC(=O)c3ccncc3)oc2c1`, the activation is 78% (active).

For the molecule `CC(=O)Nc1ccc(S(=O)(=O)NCC2CCC(C(=O)NCCc3ccccc3)CC2)cc1` (configuration not stated), the activation was 0.11%.

For `O=C(Nc1nnc(C2CC2)s1)c1cc(Cl)sc1Cl`, the activation is 63.3% (active).

In the case of `CCc1ccc(OCC(=O)OC(C)C(=O)NC2CC2)cc1` (configuration not stated), the activation was -4.56%.

Consider `CCS(=O)(=O)c1ccc(O)c(NC(=O)COc2ccc(Cl)cc2)c1`, for which the activation was -3.28%.

`Cc1ccc2nc(SCc3cn4c(C)cc(C)nc4n3)[nH]c2c1`: the activation is 62.1% (active).

In the case of `Cc1sc(NC(=O)c2ccc3ncsc3c2)c(C(N)=O)c1C`, the activation was 5.88%.

Regarding `COC(=O)c1ccc(NC(=O)c2cc(Cl)ccc2OC)cc1`, the activation was 2.68%.

`COc1cccc(OC)c1C(=O)Nc1ccc2c(c1)n(C)c(=O)n2C`: the activation was 1.94%.

`COc1cc(NC(=O)CSc2ccc(-c3cccnc3)nn2)cc(OC)c1`: the activation was 44.9%.

Regarding `O=C(O)c1cccc(NC(=S)N/N=C/c2c[nH]c3ccccc23)c1`, the activation was 22%.

Regarding `N#CCC(=O)NC(=O)NCC1CC1`, the activation is 3.61%.

As for `Cc1c(C(=O)NC(=S)NCc2cccnc2)oc2ccccc12`, the activation is 6.27%.

On to `Cc1csc(=Nc2ccccc2)n1CCO`, for which the activation is 4.51%.

For `O=c1[nH]n(-c2ccc([N+](=O)[O-])cc2)c(=O)c2ccccc12`, the activation is 1.45%.

As for `Cc1ccc2c(Cl)c(C(=O)NCCCn3ccnc3)sc2c1`, the activation is 55.7% (active).

As to `COc1cc(NC(=O)c2ccc3c(c2)OCO3)ccc1NC(=O)c1cccs1`, the activation was 12.8%.

With `CC1CCc2sc3nc(N4CCN(CCO)CC4)n4ncnc4c3c2C1` (configuration not stated), the activation is 61.8% (active).

As to `CCc1nn(CCCC(=O)Nc2ccc(C)c(C)c2)c(=O)c2cc3occc3n12`, the activation was 4.33%.

Turning to `Cn1cc(Cl)c(C(=O)NNC(=S)Nc2cccc(Cl)c2)n1`, the activation was 125% (active).

Regarding `CCOc1ccc2[nH]c(C(=O)N/N=C/c3cccc(OC)c3OC)cc2c1`, the activation is 33%.

Regarding `Cc1ccc(C2CCN(C(=S)Nc3cccc(Cl)c3)C2)cc1` (configuration not stated), the activation is 0.22%.

Turning to `Cn1ncc2c(N3CCCCC3)nc(NCCCO)nc21`, the activation was 5.05%.

For `O=C(COC(=O)c1ccc2c(c1)OCCO2)NCc1ccccc1Cl`, the activation was -0.15%.

Take `CC1Cc2ccccc2N1CC(=O)Nc1ccc2c(c1)OC(F)(F)O2` (configuration not stated): the activation is 61.4% (active).

As to `O=C(C1CCN(C2CCN(Cc3cccc4c3OCO4)CC2)CC1)N1CCOCC1`, the activation is 4.05%.

In the case of `CCOc1ccc(NC(=O)CCS(=O)(=O)c2ccc3c(c2)CCCN3C(=O)CC)cc1`, the activation is 4.35%.

On to `Cc1ccc(C)c(N2CCN(C(=O)Cn3ncn4cccc4c3=O)CC2)c1`, for which the activation was 49.4% (active).

In the case of `CCn1c(NC(=O)c2nn(C)cc2Br)nc2ccccc21`, the activation is 122% (active).

With `COc1ccc(COCCN2CCN(S(=O)(=O)c3ccccc3)CCC2=O)cc1`, the activation is 2.49%.

Consider `COc1cc(OC)cc(C(=O)NCC(=O)N2CCCCCCC2)c1`, for which the activation is 17.3%.

For `COc1ccc(C2Nc3ccccc3C(=O)N2c2ccc(F)cc2)cc1Cn1nnc2ccccc21` (configuration not stated), the activation is 4.17%.

With `COc1ccccc1C(=O)Nc1ccccc1C(=O)Nc1ccccc1`, the activation was 18.5%.

For `Cn1nnnc1SCC(=O)Nc1nc2ccccc2s1`, the activation was 50.3% (active).

For `O=C(Nc1nc(-c2cccnc2)cs1)c1ccccc1F`, the activation was 11.7%.

With `CCc1nc(Nc2ccc3nccnc3c2)c2oc3ccccc3c2n1`, the activation is 85.3% (active).

For the molecule `Cn1c(=O)c2c(nc(N3CCOCC3)n2CCNC2=NCCC2)n(C)c1=O`, the activation is -1.68%.

Take `CCN(CC)CC1(O)CCN(C(=O)c2ccc(Cl)c(Cl)c2)CC1`: the activation was 10.4%.

Turning to `Brc1cnc2ccccc2c1N1CCCCC1`, the activation was -3.31%.

As to `OCCCNc1nc(-c2ccccc2)c2cc(Cl)ccc2n1`, the activation is 3.68%.

As to `O=C1CCc2cc(S(=O)(=O)Nc3ccc(C(F)(F)F)cc3)cc3c2N1CC3`, the activation was -2.33%.

In the case of `COCCN(CCOC)S(=O)(=O)c1ccc(C(=O)Nc2nc3c(s2)CCc2ccccc2-3)cc1`, the activation is 11.6%.

`Cc1cc([N+](=O)[O-])c(NC2CCCCC2)c([N+](=O)[O-])c1`: the activation was -4%.

(Values after PubChem BioAssay AID2796 (The Scripps Research Institute Molecular Screening Center, 2010).)
